Experimental findings from PubChem BioAssay AID602313 (National Center for Advancing Translational Sciences (NCATS), 2012) are described below.

Hit rate of the full screen: of about 390,000 compounds, about 760 (0.19%) were called active. Not shown: some 3% with an inconclusive outcome. The list comes from a sample in which actives are over-represented; it also holds similar structures and randomly drawn compounds. Values without a mark were called inactive. Calls come from the whole dose curve; as a rule, active = well fitted inhibition curve with a large enough effect; inconclusive = small, poorly fitted or top-dose-only effect; inactive = flat fitted curve, though single readings scatter.
Potency is the fitted concentration of half-maximal effect.

This assay in a line: qHTS for Inhibitors of Vif-A3F Interactions: qHTS. For activity, negative = active: % of control where 0% means no effect. Note: nearly all actives have a fitted effect of over 65% in size. The following applies: HeLa A3F-eYFP + Vif (tagged APOBEC3F with the HIV-1 protein that degrades it), YFP fluorescence increase; series mostly up to 46.1 µM; activity, negative = active: at the top concentration. The source says:
The recent discovery and characterization of host restriction factors, which provide a potent defense to invading retroviruses, has provided new targets for antiviral drug development. APOBEC3G (A3G) and APOBEC3F (A3F) are potent cytidine deaminases that block HIV-1 replication; HIV-1 expresses the Vif protein, which counteracts A3G and A3F by binding to them and inducing their proteasomal degradation. The Vif-A3G and Vif-A3F interactions provide two potential targets for development of small molecules which can interfere with the ability of Vif to degrade A3G or A3F. […] To identify inhibitors that can interfere with Vif mediated degradation of A3G and A3F, we have developed Hela cell lines that stably express A3G or A3F tagged with eYFP at the C-terminal end (A3G-eYFP or A3F-eYFP, respectively) and Vif. In the absence of an inhibitor, Vif induces degradation of A3G-eYFP and A3F-eYFP, and the cells are not fluorescent. In the presence of an inhibitor, it is expected that Vif will be unable to degrade A3G-eYFP and/or A3F-eYFP, resulting in an increase in yellow fluorescence. In this assays Vif A3F was screened against the Molecular Library Small Molecule Repository (MLSMR). NIH Chemical Genomics Center [NCGC] NIH Molecular Libraries Probe Centers Network [MLPCN] MLPCN Grant: MH093245 Assay Submitter (PI): Vinay Pathak, National Cancer Institute
5 uL of 700 cells/well of A3F-YFP cells are dispensed into black, clear bottom plates. The plates are incubated overnight at 37 deg C. 23 nL of compounds are added by pintool. The plates are incubated overnight at 37 deg C and then read on the TTP Acumen (Ex 488/ Em 500-530).
For orientation: In qHTS, concentration-response curves come from the screen itself.
On to `O=S(=O)(c1ccc(C2CCCCC2)cc1)N1CCN(c2ccc(Cl)c(Cl)c2)CC1`, for which the “activity, negative = active” value is -4.98%.
Same read-out and setting: as for `Cc1ccc(COC(=O)CN2C(=O)NC3(CCCC3)C2=O)cc1`, the figure is -16.5%.
The same measure, in the same setting: as for `O=C(OCc1nc2ccccc2[nH]1)C1CCCCC1`, the figure is -2.45%.
Turning to `Cc1ccc(-c2noc(-c3nnn(-c4cccc(C(F)(F)F)c4)c3N)n2)cc1`, the “activity, negative = active” value is 4.22%.
Take `Oc1[nH]c2ccccc2c1N=Nc1c(F)c(F)c(F)c(F)c1F`: the Potency was 25.1 µM (active).
For `CCOc1ccc2nc(N3CCC(C(=O)Nc4cc(C)ccc4C)CC3)sc2c1`, the “activity, negative = active” value was -11.1%.
On the same count and under the same terms, as for `CCCN(CCC)c1c([N+](=O)[O-])c(=O)oc2ccccc12`, the figure is -4.57%; as for `COC(=O)c1ccccc1NC(=O)c1ccc(COc2ccccc2Cl)o1`, -1.37%; as for `Cc1ccc2nc(COc3ccccc3NC(=O)Nc3ccc(F)c(Cl)c3)cc(=O)n2c1`, -8.67%.
On the same count and under the same terms, as for `Cc1cccn2c(=O)c(C(=O)NC(C)c3ccccc3)cnc12` (centres undefined), the figure is -2.37%; as for `NS(=O)(=O)c1ccc(NC(=O)COc2ccc(S(=O)(=O)NC3CCCCC3)cc2)cc1`, 2.92%.
Turning to `CC1Cn2c(nnc2-c2cccs2)S1` (centres undefined), the “activity, negative = active” value was -0.767%.
Same read-out and setting: as for `Cc1ccc(C(=O)C(=S)N2CCOCC2)cc1`, the figure is -8.6%; as for `Cc1ccc(C)c(Oc2c(C(F)(F)F)oc3c(CN4CCN(C)CC4)c(O)ccc3c2=O)c1`, -3.95%; as for `CCOc1ccccc1N(C)C(=O)c1cc2c(s1)-c1ccccc1OC2`, -6.36%.
Still for that read-out and setting: as for `CCOC(=O)c1cccc(NC(=O)c2cc(CN3CCCC3)on2)c1`, the figure is 1.99%; as for `CCOCCCNC(=O)c1c(NC(=O)Cc2coc3ccc(C)cc23)sc2c1CCC2`, -0.611%.
The same measure, in the same setting: as for `CC(=O)c1ccc(NC(c2ccc(F)cc2)c2nnc(-c3ccccc3)o2)cc1` (centres undefined), the figure is -8.82%.
In the case of `COc1ccc(-c2nc3sc(CCNC(=O)C(C)(C)C)c(C)n3n2)cc1`, the “activity, negative = active” value is 5.15%.
Same read-out and setting: as for `COc1ccc(-c2nn3c(-c4ccc(OC)cc4)nnc3c3ccccc23)cc1`, the figure is 3.72%; as for `CCOc1ccc(S(=O)(=O)Nc2ccc3oc4c(c3c2)CC(C)CC4)cc1` (centres undefined), -1.64%; as for `Fc1ccc(-c2nn(-c3ccccc3Cl)c3c2cnc2ccccc23)cc1`, 3.9%.
For the compound `CCOc1cc(C(=O)NCCc2csc3nc(-c4ccc(C)cc4)nn23)cc(OCC)c1OCC`, the “activity, negative = active” value was 5.51%.
Take `Cc1ccc(CNC(=O)c2cccc3c2C(=O)c2ccc(N4CCC(C)CC4)cc2S3(=O)=O)cc1`: the Potency is 12.6 µM (active).
With `CCOC(=O)c1cc(-c2ccccc2)n(-c2cccc(C(=O)Nc3cc(OC)cc(OC)c3)c2)c1C`, the “activity, negative = active” value was -2.09%.
As to `CCOCCCNC(=O)c1ccc2nc(CCc3ccccc3)oc2c1`, the “activity, negative = active” value is 1.04%.
Same read-out and setting: as for `COc1cccc(CNC(=O)c2cc(=O)[nH]c3ccc(S(=O)(=O)N4CCCCC4)cc23)c1`, the figure is 1.76%; as for `Cc1ccc2nc(/C(C#N)=C/c3ccccc3F)[nH]c2c1`, -13.6%.
`COc1ccc2c(c1)c(=O)c(S(=O)(=O)c1ccc(F)cc1)cn2CC(=O)Nc1ccc(C)cc1C`: the “activity, negative = active” value is -6.93%.
On to `O=C1C(Cl)=C(Oc2ccccc2)C(=O)c2ccccc21`, for which the Potency was 10 µM (active).
Still for that read-out and setting: as for `COc1cc(/C=C(\C#N)c2nc3ccccc3[nH]2)ccc1O`, the figure is 12.6 µM (active).
For the compound `O=c1c2cccnc2n(Cc2cccc(F)c2)c(=O)n1Cc1ccccc1Cl`, the “activity, negative = active” value was 4.14%.
In the case of `CCOC(=O)c1cc2n(c1N)-c1ccccc1C2=O`, the Potency is 7.08 µM (active).
Regarding `COc1ccc(C2CC(c3cccs3)=Nc3ccccc3S2)cc1OC` (centres undefined), the “activity, negative = active” value was -5.58%.
Same read-out and setting: as for `Cc1cccc(Cn2c(SCc3ccc(C(=O)N4CCC(C)CC4)cc3)nc3ccncc32)c1`, the figure is -1.49%; as for `Cc1ccc(NC2=C(c3ccc(C(F)(F)F)cc3)C(=O)c3ccccc32)cc1F`, -3.21%; as for `Cc1cc(C(=O)Nc2cccc(C(F)(F)F)c2)c2c(C)nn(-c3cccc(F)c3)c2n1`, -9.16%.
Take `CCc1ccc(N2C(=O)CN(S(=O)(=O)CC)CC2(C)C(=O)NC2CCCCC2)cc1` (centres undefined): the “activity, negative = active” value was 2.79%.
As to `O=C(Cc1nc2ccccc2[nH]c1=O)c1ccc(Cl)cc1`, the Potency was 12.6 µM (active).
As to `CCCN(CCC)CCCNC(=O)Cn1ncc2c3ccccc3n(Cc3ccccc3)c2c1=O`, the “activity, negative = active” value was -14.4%.
With `COc1ccc(Cl)cc1S(=O)(=O)N1CCC(c2ccncc2)CC1`, the “activity, negative = active” value is 3.97%.
On the same count and under the same terms, as for `Cc1ccc(CSc2nc3cccnc3n2Cc2ccc(C(=O)NC3CC3)cc2)cc1`, the figure is -1.49%.
The same measure, in the same setting: as for `Cc1cccc(NC(=O)Cn2nc(-c3ccc(Cl)cc3)c3ccccc3c2=O)c1`, the figure is -26.3%.
Still for that read-out and setting: as for `Cc1ccc2sc(N(Cc3cccnc3)C(=O)C3COc4ccccc4O3)nc2c1C` (centres undefined), the figure is -6.9%; as for `Cc1cn(C)c(CC(=O)NCc2ccc(Cl)cc2)c1C(=O)O`, 2.04%; as for `COc1ccc(C(=O)Nc2ccc(-n3nncc3-c3ccccc3)cc2)cc1OC`, -3.35%.
`COc1ccc(NC(=O)Cn2cc(C(=O)c3ccncc3)c(=O)c3cc(C)ccc32)cc1Cl`: the “activity, negative = active” value was 0.229%.
On the same count and under the same terms, as for `CCc1nnc(SCc2c(F)cccc2Cl)c2cc3sccc3n12`, the figure is 10.3%.
On the same count and under the same terms, as for `Cc1ccc(Cn2c(CCCNC(=O)C3CCCCC3)nc3ccccc32)cc1`, the figure is 0.0414%.
